Compound activity deposited in PubChem by National Center for Advancing Translational Sciences (NCATS).
The list is not random: actives were taken first. Their share in the collection is about 5.1%.
NPSR antag: antagonists of human neuropeptide S receptor cAMP signaling | CHO-NPSR cells, cAMP TR-FRET, antagonist mode | Potency, µM (top dose mostly 38.3 µM), for inactives: at the top dose activity change, negative = inhibition, usual class: inhibitors | 220,000 compounds, 1% hits; further: potency means the concentration at half of the fitted maximal effect; nearly all actives have a fitted effect of over 50% in size
PNC inhibitor: blocks assembly of the perinucleolar compartment | 140,000 compounds, 3.1% hits | PC3M PTB-GFP, PNC prevalence imaging, 16 h; hits give low values | AID 2417 | activity change (PNC), negative = inhibition, % at 10 µM;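 active means readout at or below -70, meaning at least 70% loss of cells showing the perinucleolar compartment, a nuclear body marking cancer cells; inconclusive means readout between -30 and a set limit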;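 further: plate controls were DMSO wells for no effect and camptothecin positive control wells for full effect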
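Compounds are pinned in duplicate onto adhered PC3M cells stably expressing GFP-tagged PTB and incubated 16 h at 37 C. Cells are then fixed, nuclei stained with Hoechst, and PNC-positive cells counted.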
Tau fluor counter: counter-screen for tau fibril formation inhibitors; tau K18 P301L Alexa594 fluorescence, heparin fibrillization; AID 1463; Potency, µM (titrated, usually from 57.7 µM), without a hit: at the highest dose activity change, negative = decrease; 280,000 compounds, 0.93% hits; further: potency means the concentration at half of the fitted maximal effect; nearly all actives have a fitted effect of over 55% in size
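Human K18 P301L tau (15 uM unlabeled plus 0.24 uM Alexa 594-labeled, final) in 100 mM sodium acetate pH 7 was mixed with compound and 20 uM heparin and incubated 6 hr at 37 C.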
Tau FP inhib: inhibitors of human tau fibril formation. Potency, µM (top dose mostly 57.7 µM), without a hit: at the highest dose activity, negative = inhibition, usual class: inhibitors. K18 P301L tau heparin fibrillization, Alexa594 FP, 6 h. 280,000 compounds, 0.39% hits; further: potency means the concentration at half of the fitted maximal effect; nearly all actives have a fitted effect of over 55% in size
Target sequence (P10636 561-689 P618L limits assumed): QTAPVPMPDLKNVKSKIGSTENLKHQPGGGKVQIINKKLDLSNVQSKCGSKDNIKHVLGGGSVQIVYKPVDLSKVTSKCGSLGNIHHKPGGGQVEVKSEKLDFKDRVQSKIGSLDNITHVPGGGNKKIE
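Human tau K18 […] P301L fragment, 15 uM unlabeled plus 0.24 uM Alexa 594-labeled tau (final), with compound and 20 uM heparin in 100 mM sodium acetate pH 7; 6 hr at 37 C, then Alexa 594 FP read.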
Tau ThT inhib: inhibitors of human tau fibril formation, thioflavin T binding; P10636; recombinant tau K18 P301L, heparin-induced fibrillization, ThT fluorescence; Potency, µM (titrated, usually from 57.4 µM), inactives show top-dose activity, negative = inhibition, hits mostly inhibitors; 270,000 compounds, 2.1% hits; further: potency means the concentration at half of the fitted maximal effect; nearly all actives have a fitted effect of over 55% in size
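ThT emission at 510 nm, taken 1 hr after adding 30 uM dye, quantifies aggregates formed when 20 uM heparin acts on human tau K18 P301L for 6 hr at 37 C.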
KDM4E inh: blocks human JMJD2E demethylase activity; B2RXH2; JMJD2E catalytic domain, FDH-coupled NADH fluorescence (FDH is formaldehyde dehydrogenase); Potency, µM (doses to about 57.1 µM), for inactives: at the top dose activity change, negative = inhibition, hits mostly inhibitors; 230,000 compounds, 1.6% hits; AID 2147; active means well fitted inhibition curve with a large enough effect, not every such curve was filed as active; inconclusive means small, poorly fitted or top-dose-only effect, or another doubt; inactive means no such curve, though single readings can be large or run the other way;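 further: potency means the concentration at half of the fitted maximal effect; 0% = wells with enzyme and -100% = buffer wells without enzyme; nearly all actives have a fitted effect of over 50% in size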
Target sequence (B2RXH2 1-337 limits assumed): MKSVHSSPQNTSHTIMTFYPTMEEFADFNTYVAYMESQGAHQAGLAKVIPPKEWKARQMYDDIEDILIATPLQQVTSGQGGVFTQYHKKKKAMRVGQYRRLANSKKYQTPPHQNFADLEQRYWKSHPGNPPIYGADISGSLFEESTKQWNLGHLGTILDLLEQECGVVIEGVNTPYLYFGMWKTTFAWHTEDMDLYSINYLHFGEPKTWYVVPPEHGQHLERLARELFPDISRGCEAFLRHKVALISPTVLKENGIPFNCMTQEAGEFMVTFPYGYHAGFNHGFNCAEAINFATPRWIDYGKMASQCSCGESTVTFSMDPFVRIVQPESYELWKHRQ
The depositor's hits bear a star; u = inconclusive; x = no result shown; ! = not confirmed by another sample; [ ] = remark or other dose. Unless noted, the call rests on the fitted dose curve; in most records, active means well fitted curve in the direction sought with a large enough effect; inconclusive means small, poorly fitted or top-dose-only effect, or another doubt; inactive means no such curve, though single readings can be large; an effect the other way counts as inactive or inconclusive. Unless noted, on the % scale 0 is the no-effect control and ±100 the full control effect.

SMILES	NPSR antag	PNC inhibitor	Tau fluor counter	Tau FP inhib	Tau ThT inhib	KDM4E inh
O=[N+]([O-])c1ccc(Sc2cccc3cccnc23)c([N+](=O)[O-])c1	3.16µM*	21.0	u	-6.4%	u	10.3%
Cc1ccc2oc(C(=O)Nc3cccc(Cl)c3)cc(=O)c2c1	x	x	-9.8%	-10.9%	-11.1%	x
COc1ccc(-c2coc3cc4oc(=O)c5ccccc5c4cc23)cc1F	u	-81.3*	-13.3%	-12.3%	2.6%	9.7%
O=C(CCc1ccccc1)NC(NC(=S)Nc1ccc(Br)cc1)C(Cl)(Cl)Cl (centres undefined)	2.5%[46.1 µM]	u	-25.7%	u	5.2%	3.7%
CCOC(=O)c1cc(NC(=O)Nc2ccc(Br)cc2)c(C)nc1C	-16.1%	x	u	17.8µM*	10.7%	3.9%
O=C(Nc1ccc(Br)c(C(F)(F)F)c1)c1ccc(C(F)(F)F)cc1	u	x	-28.3%	22.4µM*	x	3.8%
Cc1nc(C)c(C(=O)C2=C(O)C(=O)N(CCCN(C)C)C2c2ccco2)s1 (centres undefined)	-0.4%[46.1 µM]	-80.9*	6.3%	0.4%	-5.0%	-15.4%
Oc1ccccc1-c1nc2cnccn2c1Nc1ccc(Cl)cc1	x	x	12.6µM*[quencher]	-1.4%	-14.2%	x
CCOc1ccccc1N(CC(=O)Nc1ccc(OC)c(Cl)c1)S(=O)(=O)c1ccccc1	x	x	u	1.1%	-14.6%	x
COc1ccc(C2Nc3cccc4cccc(c34)N2)cc1	-39.5%	x	u	-14.8%	15.8µM*	u
O=C(CN1CCCCC1)Nc1cccc(Oc2ccccc2)c1	15.0%[46.1 µM]	-105.7*	-9.8%	-9.1%	8.2%	4.6%
COc1cc([N+](=O)[O-])cc(/C=N/NC(=O)c2cc(-c3ccccc3)nc3ccccc23)c1O	-3.4%	x	u	13.0%	15.8µM*	22.4µM*
Cc1cc(C(=O)N/N=C2\CCCc3ccccc32)c(C)o1	1.9%	-113.4*	-12.2%	4.6%	u	14.3%
Cc1ccc(Nc2nc3ccc(C)cc3nc2-n2nc(C)cc2C)c(C)c1	x	x	-12.7%	0.4%	-1.3%	x
CC[n+]1c(C)n(C)c2cc(S(=O)(=O)N(C)C)ccc21	7.2%	x	-8.4%	-3.4%	-9.0%	10µM*
CCCCN(Cc1cc2ccccc2[nH]c1=O)C(=O)c1cccc(Cl)c1	x	x	-8.6%	-2.3%	1.9%	x
COc1cc(C2CC(=O)N3CN(c4ccccc4C)CSC3=C2C#N)cc(OC)c1OC (centres undefined)	-10.4%[46.1 µM]	8.2	-12.7%	u	22.4µM*	11.2µM*
Oc1cc2c(c(Cl)c1O)CCNCC2c1ccccc1 (centres undefined)	-18.0%[46.1 µM]	x	-12.4%	-9.4%	-18.6%	12.6µM*
Cc1cc2ccccn2c1C(=S)NC(=O)c1ccccc1	-24.8%	1.2	-19.1%	1.6%	15.8µM*	-28.8%
Cc1cc(C)nc(SCC(=O)N/N=C/c2cccn2-c2ccc(O)cc2)n1	-11.9%[46.1 µM]	u	-16.6%	9.7%	-9.0%	-2.0%
Cc1cc(Nc2cccc(Cl)c2)nc2ccc(NC(=O)c3cncc(Br)c3)cc12	x	x	6.31µM*[quencher]	-11.2%	u	x
Cc1[nH][nH]c(=O)c1N=Nc1ccccc1C#N	-22.1%	x	-19.5%	6.2%	u	-1.6%
CCN(CC)CCNC(=O)c1ccc2c(c1NCCO)C(=O)c1ccccc1C2=O	u	x	u	0.1%	15.8µM*	-7.7%
Cc1ccc(Cn2c(=O)c3cccnc3n(CC(=O)Nc3cc(Cl)ccc3C)c2=O)cc1	x	x	-13.7%	-8.5%	7.6%	x
CCN(c1ccc(OC)cc1)S(=O)(=O)c1ccc2[nH]c3c(c2c1)CCCCC3	x	x	10µM*[quencher]	0.7%	-6.9%	x
SMILES	NPSR antag	PNC inhibitor	Tau fluor counter	Tau FP inhib	Tau ThT inhib	KDM4E inh
CS(=O)(=O)N1CCN(c2ccc(NC(=O)CSc3ccc(Cl)cc3)cc2)CC1	-5.6%[46.1 µM]	12.0	-14.2%	16.4%	u	2.7%
O=S(=O)(c1ccc(-c2nnc(SCc3ccccc3)o2)cc1)N1CCCC1	u	2.9	-9.0%	-8.3%	-1.4%	-20.1%
O=C(Nc1cc2c(oc1=O)CCCC2=O)c1cccc(Cl)c1	-19.2%[46.1 µM]	-106.0*	-0.8%	-2.2%	-16.7%	7.5%
O=C(CSc1nnc(CCCOc2ccc(Cl)cc2Cl)o1)Nc1ccc(C(=O)O)cc1	-4.8%	-85.5*	-11.3%	-6.6%	u	10.3%
CCc1ccc(NC(=S)Nc2ccc3cn[nH]c3c2)cc1	-13.6%	11.0	-29.5%	-14.4%	u	-9.1%
COC(=O)c1ccccc1N/C=C1\CCc2c(c(C)nn2-c2ccccn2)C1=O	-21.0%[46.1 µM]	u	u	u	14.1µM*	u
Cc1ccccc1C(=O)NCC(=O)NNC(=S)NC(=O)c1ccccc1C	12.5%	0.4	12.3%	0.7%	16.5%	-5.6%
C/C(=N\NC(=S)NC1CCCCC1)c1ccccc1	-52.3%	-100.0*	3.2%	6.3%	7.6%	5.2%
CCOc1cc(CNC(=O)c2ccccc2NC(=O)c2nsc3ccccc23)ccc1OC	x	x	-29.2%	u	-6.4%	x
Cc1ccccc1NC(=O)CS(=O)(=O)c1cccc2nsnc12	x	x	-0.2%	5.1%	1.5%	x
CCOc1cc(/C=N/Nc2nc(-c3cccc(S(=O)(=O)N4CCCC4)c3)cs2)ccc1O	-19.7%	44.2	10µM*[quencher]	14.3%	u	7.9%
Cc1cccc(NC(=O)C(NS(=O)(=O)c2ccc3c(c2)oc(=O)n3C)C(C)C)c1 (centres undefined)	x	x	-8.7%	-6.1%	-4.8%	x
O=C(NCc1ccccc1)c1sc(=S)n2c1[nH]c(=O)c1ccccc12	-6.9%[46.1 µM]	60.1	u	5.7%	14.1µM*	-3.4%
COc1ccccc1NC(=O)c1c(NCc2sccc2C)sc2c1CCCCC2	x	x	-19.3%	0.5%	u	x
COc1ccccc1NC(=O)c1nn(C)cc1Br	-6.2%[46.1 µM]	21.3	-5.4%	-7.4%	-11.0%	-1.3%
COc1cccc(CNc2ccc(N3CCCCC3)cc2)c1OC	u	-13.8	u	u	14.1µM*	11.2µM*
Cc1ccc(-c2ccc(CCC(=O)O)n2-c2ccc(C(C)C)cc2)cc1	x	x	-21.6%	-4.6%	u	x
Cc1ccc(C(=O)Nc2cc(-c3nc4ncccc4o3)ccc2C)c(C)c1	x	x	-16.6%	u	u	x
